Consider 13 compounds from PubChem BioAssay (NCI).

About 83,000 compounds went through this panel and 20% of them were active in at least one assay; those are over-represented in the sample as a whole.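 Step 1: grow cells in 96-well plates. Step 2: add test compound at a single concentration. Step 3: incubate 48 h. Step 4: record percent growth.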 Unmarked numbers belong to inactive results. Calls of active or inactive are those of the source. The calls were made as follows: active = growth percent below 10; inactive = the rest.

Test systems include SK-MEL-2 melanoma; EKVX NSCLC; SN12C renal; UO-31 renal; TK-10 renal; ACHN renal; A498 renal; CCRF-CEM leukemia; MOLT-4 leukemia; SR leukemia.
Holding throughout (assay): NCI-60 one-dose screen, 48 h (100 = growth as untreated, 0 = no growth, -100 = all killed)
What all share (settings): 10 µM unless noted

Consider `COc1ccc(NC(=O)c2ccc(Nc3ncnc4[nH]c(C)c(C)c34)cc2)cc1`, for which the growth is 99.2% in the assay on SK-MEL-2 melanoma; 102% with EKVX NSCLC; 95.6% in the assay with SN12C renal; 97.5% in the assay on UO-31 renal; 93.7% with TK-10 renal; 107% with ACHN renal. The growth with A498 renal was 92.7%; in the assay on CCRF-CEM leukemia it was 112%; in the assay with MOLT-4 leukemia it was 95.1%.

For `O=C1Nc2ccc(Br)cc2/C1=N\N=C/c1cn(Cc2ccccc2)c2ccccc12`, the growth in the assay on SK-MEL-2 melanoma is 91.3%; in the assay on EKVX NSCLC, 56.2%; in the assay with SN12C renal, 84.5%; in the assay on UO-31 renal, 75.7%; with TK-10 renal it was 82.4%; in the assay with ACHN renal it was 98.9%. Besides, the growth in the assay with A498 renal is 15.3%; in the assay on CCRF-CEM leukemia, 81.1%; in the assay on MOLT-4 leukemia, 67%.

Turning to `CCc1c(C(=O)N[C@@H](C(=O)OCc2ccccc2)C(C)O)[nH]c2ccc(Cl)cc12` (stereo partly specified), the growth is 106% in the assay with SK-MEL-2 melanoma; 73.8% with EKVX NSCLC; 66.6% in the assay on SN12C renal; 11.7% with UO-31 renal; 33.6% in the assay with TK-10 renal; 8.62% (active) in the assay on ACHN renal. Moreover, the growth in the assay with A498 renal was 67.7%; in the assay with CCRF-CEM leukemia, 79.6%; in the assay on MOLT-4 leukemia, 91.5%.

Consider `CCCCC1=c2c([nH]c3ccc(OC)cc23)=NC2C=CC=NC12` (stereo unspecified), for which the growth with SK-MEL-2 melanoma is 110%; with EKVX NSCLC, 84.3%; in the assay with SN12C renal, 88.5%; in the assay with UO-31 renal, 75%; in the assay on TK-10 renal, 115%; in the assay on ACHN renal, 91.2%. The growth in the assay with A498 renal is 94.9%; in the assay on CCRF-CEM leukemia, 91.5%; in the assay with MOLT-4 leukemia, 69.5%.

Regarding `N#Cc1c(NC(=O)c2cccs2)[n+]([O-])c2cc(C(F)(F)F)ccc2[n+]1[O-]`, the growth was 55.8% in the assay with SK-MEL-2 melanoma; 87.1% in the assay on EKVX NSCLC; 108% in the assay with SN12C renal; 80.5% in the assay with UO-31 renal; 104% in the assay on TK-10 renal; 102% in the assay with ACHN renal. Also, the growth in the assay on A498 renal is 123%; with CCRF-CEM leukemia, 94.7%; with MOLT-4 leukemia, 75.9%.

For `COc1ccc2[nH]c(-c3ccccc3)c(C=C(C#N)C#N)c2c1`, the growth in the assay on SK-MEL-2 melanoma was 24.1%; in the assay on EKVX NSCLC it was 33.3%; in the assay on SN12C renal, 59%; with UO-31 renal it was 53.1%; with TK-10 renal, 41.5%; in the assay on ACHN renal, 54.2%. Also, the growth in the assay on A498 renal is 21%; with CCRF-CEM leukemia, 2.26% (active); in the assay with MOLT-4 leukemia it was 0.472% (active).

Turning to `O=C1NCc2ccc3c(-c4cccc(Cl)c4)c[nH]c3c21`, the growth with SK-MEL-2 melanoma is 38.6%; with EKVX NSCLC it was 28.7%; in the assay with SN12C renal it was 36.8%; with UO-31 renal, 44.8%; in the assay on TK-10 renal, 46.2%; with ACHN renal, 48.4%. Further, the growth is 24.7% in the assay with A498 renal, 17.4% in the assay with CCRF-CEM leukemia and 18.1% in the assay on MOLT-4 leukemia.

In the case of `C#CCN(CCCOc1ccc(Cl)cc1Cl)CCCSC(=O)CCCCCN1/C(=C\C=C2/CCCC(/C=C/C3=[N+](CCCCCC(=O)[O-])c4ccccc4C3(C)C)=C2Cl)C(C)(C)c2ccccc21`, the growth was -29% (active) in the assay with SK-MEL-2 melanoma; 61.6% with EKVX NSCLC; 5.06% (active) with SN12C renal; 94.9% with UO-31 renal; 50.3% with TK-10 renal; 102% with ACHN renal. Further, the results for the growth with A498 renal, in the assay on CCRF-CEM leukemia and with MOLT-4 leukemia were 13%, -1.58% (active) and -18.7% (active), respectively.

As to `CN(CCC#N)C(=O)Nc1ccccc1`, the growth in the assay on SK-MEL-2 melanoma is 98.7%; in the assay with EKVX NSCLC, 105%; in the assay with SN12C renal, 111%; in the assay with UO-31 renal, 87.3%; in the assay on TK-10 renal it was 84.1%; with ACHN renal, 110%. For the same compound, the growth in the assay with A498 renal is 90.4%; in the assay on CCRF-CEM leukemia it was 111%; in the assay with MOLT-4 leukemia, 99.7%.

As to `CN1CCN(S(=O)(=O)O[C@@H]2C(=O)N(c3cc4c5ccccc5ccc4c4ccccc34)[C@H]2c2ccc(F)cn2)CC1`, the growth with SK-MEL-2 melanoma is 92.8%; with EKVX NSCLC, 85%; with SN12C renal it was 92.2%; in the assay on UO-31 renal, 66.6%; in the assay with TK-10 renal, 94.6%; with ACHN renal it was 92.1%. For the same compound, the growth in the assay with A498 renal was 80.4%; with CCRF-CEM leukemia, 74.8%; with MOLT-4 leukemia, 66.6%; in the assay on SR leukemia, 52.5%.

As to `CCOCc1nc2ccccc2c(=O)[nH]1`, the growth in the assay with SK-MEL-2 melanoma is 113%; with EKVX NSCLC, 95.8%; with SN12C renal it was 98%; with UO-31 renal, 92.9%; in the assay on TK-10 renal, 102%; in the assay with ACHN renal, 105%. The growth in the assay on A498 renal was 105%; in the assay with CCRF-CEM leukemia, 97.1%; with MOLT-4 leukemia, 105%; with SR leukemia it was 103%.

Turning to `C=C1C(=O)O[C@H]2[C@H]1CC/C(COC(=O)c1cn(C)c3ccccc13)=C\CC[C@@]1(C)O[C@@H]21`, the growth is -60% (active) in the assay on SK-MEL-2 melanoma; -29.1% (active) in the assay on EKVX NSCLC; -40.3% (active) with SN12C renal; -93.5% (active) in the assay on UO-31 renal; -75.2% (active) in the assay with TK-10 renal; -82.7% (active) in the assay with ACHN renal. Also, the growth is 65.4% with A498 renal, 1.59% (active) in the assay with CCRF-CEM leukemia, -0.986% (active) in the assay with MOLT-4 leukemia and -9.81% (active) in the assay on SR leukemia.

As to `CC(=O)c1ccc(NC(=O)CSc2nnc(-c3cc(-c4ccc(C)cc4)nc4ccccc34)o2)cc1`, the growth with SK-MEL-2 melanoma is 81.5%; with EKVX NSCLC, 78.3%; in the assay with SN12C renal, 20%; in the assay with UO-31 renal it was 11.5%; with TK-10 renal it was 43%; in the assay on ACHN renal, 63.6%. The growth in the assay with A498 renal is 70.5%; in the assay with CCRF-CEM leukemia, 53.6%; in the assay with MOLT-4 leukemia, 43.5%; in the assay with SR leukemia it was -12.5% (active).
